From PubChem BioAssay
Tau ThT inhib: inhibitors of human tau fibril formation, thioflavin T binding | Potency, µM (titrated, usually from 57.4 µM), for the others: at the top dose activity, negative = inhibition, hits mostly inhibitors | recombinant tau K18 P301L, heparin-induced fibrillization, ThT fluorescence | P10636 | 2.1% of 270,000 active; further: on the % scale 0 is the no-effect control and ±100 the full control effect; nearly all actives have a fitted effect of over 55% in size
Target sequence (P10636 561-689 P618L limits assumed): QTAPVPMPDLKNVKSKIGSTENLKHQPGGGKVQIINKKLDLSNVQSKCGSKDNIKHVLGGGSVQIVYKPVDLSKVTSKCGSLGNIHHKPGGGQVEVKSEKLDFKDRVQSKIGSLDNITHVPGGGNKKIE
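Tau K18 P301L fragment (15 uM unlabeled plus 0.24 uM Alexa 594-labeled) in 100 mM sodium acetate pH 7 with compound, fibrillization induced by 20 uM heparin for 6 hr at 37 C. Thioflavin T (30 uM) added, fluorescence read after 1 hr (ex 450, em 510 nm).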
Tau fluor counter: counter-screen for tau fibril formation inhibitors. Potency, µM (highest dose often 57.7 µM), for the others: top-dose activity change, negative = decrease. tau K18 P301L (four-repeat tau fragment) Alexa594 fluorescence, heparin fibrillization. 0.93% of 280,000 active. AID 1463; further: on the % scale 0 is the no-effect control and ±100 the full control effect; nearly all actives have a fitted effect of over 55% in size
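Human K18 P301L tau (15 uM unlabeled plus 0.24 uM Alexa 594-labeled, final) in 100 mM sodium acetate pH 7 was mixed with compound and 20 uM heparin and incubated 6 hr at 37 C.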
HTT ATP protect: protects HTT-Q103 PC12 cells, measured by ATP; 0.14% of 230,000 active; Potency, µM (highest dose often 56.4 µM), for the others: cytoprotection (ATP increase), hits mostly activators; PC12 HTT-Q103 induced, cytoprotection, ATP luminescence, 40 h; further: % of control where 0% means no effect; nearly all actives have a fitted effect of over 45% in size
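Quantitative HTS on tebufenozide-induced (100 nM) PC12 cells expressing HTTQ103 exon 1–GFP; compounds tested as a concentration series; survival measured via cellular ATP.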
Tau FP inhib: inhibitors of human tau fibril formation. P10636. K18 P301L tau heparin fibrillization, Alexa594 FP, 6 h. Potency, µM (doses to about 57.7 µM), for the others: at the top dose activity, negative = inhibition, hits mostly inhibitors. 0.39% of 280,000 active; further: on the % scale 0 is the no-effect control and ±100 the full control effect; nearly all actives have a fitted effect of over 55% in size
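Quantitative HTS format: compounds meet 15 uM recombinant K18 P301L tau and Alexa 594-tau tracer in 100 mM sodium acetate pH 7; 20 uM heparin triggers fibrillization at 37 C over 6 hr; FP gives the signal.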
HTT aggregate: mutant huntingtin aggregation inhibition. PC12 HttQ103-GFP aggregates, Acumen cytometry, 40 h. Potency, µM (titrated, usually from 46.1 µM), for inactives: top-dose activity change, negative = inhibition, hits mostly inhibitors. 1.1% of 220,000 active. AID 1688; further: on the % scale 0 is the no-effect control and ±100 the full control effect; nearly all actives have a fitted effect of over 60% in size
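Multiplexed with ATP-based cell death, this channel scores GFP aggregates in PC12 cells expressing inducible HTTex1-Q103-GFP. Induction used 100 nM tebufenozide; compounds were tested in concentration series.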
* marks the source's active call; other numbers are inactive results; ? = inconclusive; · = no result shown; ! = a repeat was not active; [ ] = remark or other dose. This is a sample that favours compounds with a hit; in the whole collection about 3.7% have one here. The call rests on the fitted dose curve; in most records, active means well fitted curve in the direction sought with a large enough effect; inconclusive means small, poorly fitted or top-dose-only effect, or another doubt; inactive means no such curve, though single readings can be large; an effect the other way counts as inactive or inconclusive. Potency means the concentration at half of the fitted maximal effect.

SMILES	Tau ThT inhib	Tau fluor counter	HTT ATP protect	Tau FP inhib	HTT aggregate
CC1=CC(=O)C=C(C)C1=NOS(=O)(=O)c1ccccc1	14.1µM*	?	-111.4%	?	19.9%[9.22 µM]
Cc1[nH]c2ccccc2c1SCCNC(=O)c1ccc(S(=O)(=O)N2CCCC2)cc1	-14.7%	15.8µM*[quencher]	·	6.5%	-22.0%
NC(=S)N/N=C/c1coc2cc(Br)ccc2c1=O	15.8µM*	?	-10.0%[10 µM]	-12.0%	-6.9%[9.22 µM]
COc1ccccc1N1CCN(S(=O)(=O)CCNC(=O)COc2ccc(C(C)C)cc2)CC1	?	-18.4%	·	0.7%	·
CCN(CC)CCOCCOC(=O)C(CC)(CC)c1ccccc1 (tested in a mixture with another compound)	·	·	-27.8%	·	9.1%
Cc1ccc(NS(=O)(=O)c2ccc3[nH]c4c(c3c2)CCCC4)cc1N(C)C	-6.7%	22.4µM*[quencher]	·	13.1%	·
CC1(C)Cc2ccccc2C(/C(=N\Nc2cccc(Cl)c2)C(N)=O)=N1	14.1µM*	?	-14.1%[10 µM]	9.4%	?
CCCCCCCCCCCCCCCCOC[C@@H](COCC(F)(F)F)OP(=O)(O)OCO	·	·	8.1%[1.9 µM]	·	·
O=C(/C=C/C(=O)Oc1ccccc1C(=O)O)Oc1ccccc1C(=O)O	25.1µM*	-13.0%	·	25.1µM*	·
Cc1ccc2nc(/C(C#N)=C/c3cccc(Br)c3)[nH]c2c1	5.01µM*	?	·	-3.9%	·
Cc1[nH]c2ccccc2c1/C=N/NS(=O)(=O)c1ccccc1	?	?	·	14.3%	-13.5%
COc1ccc(OCC(O)CNC(=O)c2ccc(Br)cc2)cc1 (stereo unspecified)	-10.1%	-0.9%	11.4%	3.3%	-14.2%
Cc1ccc(SCc2[nH]nc3c2C(c2ccco2)C(C#N)=C(N)O3)cc1 (stereo unspecified)	20µM*	?	-21.8%	?	26.6%
CCCc1cc(=O)[nH]c(Nc2cc(Cl)cc(Cl)c2)n1	11.8%	?	·	11.2µM*	·
CCOc1ccc(OCC)c(NC(=O)Cn2ncc3c4ccccc4n(Cc4ccccc4)c3c2=O)c1	1.9%	-14.2%	·	1.7%	·
Cc1cc(C)cc(NC(=O)Nc2ccc3nc(N4CCN(C)CC4)cc(C)c3c2)c1	?	7.94µM*[quencher]	·	?	·
CN(C)c1ccc(/C=N\NC(=O)c2cnc3ccccc3c2)cc1	·	·	-2.2%[10 µM]	·	·
Cc1cccc(-c2nc(C)c(CCNC(=O)C(=O)Nc3ccc(C)c(C)c3)s2)c1	?	-3.0%	·	-5.5%	·
Cc1ccc(CNS(=O)(=O)c2ccc3c(c2)OCCO3)cc1	1.7%	1.2%	·	10.9%	-1.4%
O=C(/C=C/c1cc(Br)ccc1O)c1ccco1	?	-5.8%	-18.8%[10 µM]	?	5.8%[9.22 µM]
Cc1ccccc1/C=C\C1=NCCN1	·	·	16.4%[1.9 µM]	·	·
Cc1occc1C(=O)N=Nc1c(O)[nH]c2ccc(Br)cc12	?	-10.5%	-17.7%[10 µM]	-3.2%	12.7%
O=C(C=C=Nc1ccccc1)C(=O)N=C=Cc1ccccc1	10µM*	?	-30.6%[10 µM]	?	16.0%[9.22 µM]
CC(C)C1Nc2ccc(S(N)(=O)=O)cc2C2C=CCC21 (stereo unspecified)	20µM*	?	11.9%[0.074 µM]	?	-10.2%
c1csc(CCNc2ncnc3sc4c(c23)CCC4)c1	?	-15.3%	-5.9%	2.7%	7.94µM*
SMILES	Tau ThT inhib	Tau fluor counter	HTT ATP protect	Tau FP inhib	HTT aggregate
COc1ccc(S(=O)(=O)/N=C2/NC(=O)/C(=C/c3ccco3)S2)cc1	?	-13.5%	47.9%[0.074 µM]	?	12.1%
CO[C@H]1COC(=O)[C@H](C)COC(=O)[C@H](C)NC(=O)C/C=C\[C@H]1C	1.2%[11.5 µM]	-2.9%[11.6 µM]	30.4%[10 µM]	-0.3%[11.6 µM]	·
Cc1ccc(O)c(C2=NCCNC(C(F)(F)F)=C2)c1	-20.7%	-11.9%	-8.7%	1.6%	-10.0%
O=C(Nc1ccc(C(=O)N2CCOCC2)cc1)Nc1cccc(Cl)c1	-9.1%	?	-24.7%[10 µM]	?	11.2µM*
O=C(Nn1c(-c2ccc(Br)cc2)nc2ccccc2c1=O)c1ccncc1	2.7%	-5.1%	-49.0%	-5.7%	4.6%
Cc1cc(N2CCN(C/C=C/c3ccccc3)CC2)n2ncnc2n1	-3.6%	-2.7%	?	-7.2%	3.55µM*
O=c1cnc2cncnc2n1Cc1ccccc1	·	·	-240.7%	·	·
COc1ccc2nc(NC(=O)c3nc(S(=O)(=O)Cc4ccccc4)ncc3Cl)sc2c1	8.91µM*	?	·	-7.7%	·
O=C(Nc1ccc(Cl)c(Cl)c1)Nc1cc(S(=O)(=O)N2CCOCC2)ccc1N1CCCC1	5.1%	7.94µM*[quencher]	-1.7%[10 µM]	?	?
N#CC1=C(N)Oc2cc(O)c(C=Nc3ccccc3)cc2C1c1ccccc1 (stereo unspecified)	?	-27.2%	6.7%[1.9 µM]	?	1.58µM*
CN(C)c1ccc(NC(=O)c2ccc(Cn3cc([N+](=O)[O-])cn3)cc2)cc1	12.6µM*	?	-55.2%	14.3%	-23.9%
CC(=O)Nc1ccc(S(=O)(=O)NC2(C(F)(F)F)NC(=O)N(CCc3ccc(F)cc3)C2=O)cc1 (stereo unspecified)	4.4%	0.8%	·	0.4%	·
CC1CCCCN1S(=O)(=O)c1ccc(NC(=O)c2cccc(-n3cnnn3)c2)cc1 (stereo unspecified)	9.2%	17.8µM*[quencher]	-21.2%	?	-14.5%
O=C1C=CCC(/C=C/c2ccccc2)O1 (stereo unspecified)	?	-13.2%	·	-0.8%	10µM*
Cc1oc2c(c1C(=O)Nc1ccc(Cl)cc1F)C1=NCCN1C=N2	?	-9.5%	·	-12.0%	·
Cc1cc(C)c(NC(=O)c2c(C)oc3c2C2=NCCN2C=N3)c(C)c1	0.5%	-1.3%	·	2.7%	·
CN(C)CC/C=C1\c2ccccc2COc2ccc(CC(=O)O)cc21	·	·	-35.1%	·	18.5%
O=C(Nc1ccc2c(c1)CCCN2C(=O)c1cccs1)c1cccc(C(F)(F)F)c1	-7.1%	-27.2%	·	-0.5%	·
Cc1ccccc1N1C(=O)c2sc3nc4c(c(=O)n3c2C1=O)CCC4	?	-6.1%	28.3%	?	-3.8%
FC(F)(F)c1ccncc1-c1nnnn1-c1ccc(Cl)cc1	-3.5%	-7.4%	13.7%[10 µM]	0.8%	-3.8%[9.22 µM]
Cc1cccc(NC(=O)CN2C(=O)S/C(=C\c3ccc(O)c([N+](=O)[O-])c3)C2=O)c1	6.31µM*	?	-16.3%	0.6%	-25.5%
COc1ccc(-c2nc3sc(CCNC(=O)C(=O)Nc4ccccc4C#N)c(C)n3n2)cc1	?	-19.9%	·	?	·
CCN(CC)c1ccc(-c2nn3c(-c4n[nH]c5c4CCC5)nnc3s2)cc1	?	-21.5%	-93.7%	-4.8%	12.6µM*
COCOc1ccc(OC)cc1C(=O)/C=C/c1ccc(OC)c(Br)c1	?	-0.1%	-46.1%	?	·
